TSHR antag: Antagonists of the Thyroid Stimulating Hormone Receptor: HTS campaign; Thyrotropin receptor (Homo sapiens), P16473; TSHR-expressing cells, TSH-stimulated cAMP HTRF, 2 h; hits give low values; activity change, negative = inhibition, % at 11.5 µM; 330,000 compounds, 0.2% hits; AID 504810, 2011;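 active = activity change below a set negative limit, meaning inhibition stronger than a set level, cut at about -70% in these data; inconclusive = activity change between two set negative limits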; note: % is set by controls: 0 for no effect and ±100 for the full control effect
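Read-out is FRET at 665 nm (cryptate excitation 337 nm) from a cryptate-tagged anti-cAMP antibody, competed by cell cAMP against cAMP-d2. Compounds are tested on freshly harvested TSHR cells challenged with 4nM TSH (EC80) for 2 hours at 37 deg C.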
TCR activator: Activators of T cell receptors: qHTS campaign; primary human leukocytes, anti-CD3, IL-2 HTRF, 48 h; 330,000 tested, under 10 active; AID 504894, 2011; Potency, µM (series often up to 9.22 µM), for inactives: top-dose activation of IL-2 secretion, most hits filed as activators; note: % of control where 0% means no effect
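Human primary leukocytes + a-CD3 beads + cpd, 48 hr; IL-2 in supernatant by HTRF (ex 320nm / em 665nm). No co-stimulatory signal supplied.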
B2AR arrestin: qHTS assay of beta-arrestin-biased ligands of beta2-adrenergic receptor; AID 492947, 2010; Beta-2 adrenergic receptor (Homo sapiens), P07550; beta-arrestin recruitment to beta2AR, cell-based reporter; 330,000 compounds, 0.02% hits; Potency, µM (series often up to 46.1 µM), for the others: at the top dose activation, hits mostly activators;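 note: potency is the fitted concentration of half-maximal effect; 0% = DMSO controls and full agonism = EC100 isoproterenol or metaproterenol; nearly all actives have a fitted effect of over 65% in size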
Target sequence (P07550 whole entry, looked up): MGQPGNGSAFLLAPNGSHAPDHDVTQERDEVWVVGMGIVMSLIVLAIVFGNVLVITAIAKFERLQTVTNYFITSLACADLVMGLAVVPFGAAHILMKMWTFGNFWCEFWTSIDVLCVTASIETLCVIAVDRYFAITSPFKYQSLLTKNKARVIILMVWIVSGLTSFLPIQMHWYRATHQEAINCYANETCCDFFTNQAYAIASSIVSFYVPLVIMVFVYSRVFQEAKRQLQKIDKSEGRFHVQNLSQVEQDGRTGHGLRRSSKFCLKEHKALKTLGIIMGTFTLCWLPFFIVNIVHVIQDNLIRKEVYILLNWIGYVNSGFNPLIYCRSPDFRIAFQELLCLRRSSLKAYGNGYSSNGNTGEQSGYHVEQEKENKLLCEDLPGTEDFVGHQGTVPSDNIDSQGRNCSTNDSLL
CCT chaperon mod: High-Throughput Screening for Modulators of Cytosolic Chaperonin Activity. 360,000 compounds, 0.3% hits. AID 651819, 2012. purified chaperonin ATPase assay, HTRF ADP detection, 30 min. activity change, % (no concentration beside the values), hits read low; in the data active = activity change below about -30%; note: % is set by controls: 0 for no effect and ±100 for the full control effect
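ATPase activity: ADP formed was measured by HTRF Transcreener (665/615 nm ratio) after 30 min at 37 deg C with 10 uM ATP. Compounds screened at one 76 uM concentration against 40 or 20 nM TRiC in Tris pH 7.4/KCl/MgCl2/DTT buffer.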
Mm-Cpn inhibitor: Inhibitors of TCP-1 ring complex (TRiC) of Methanococcus maripaludis (MmCpn): qHTS. Chaperonin Mm-Cpn (Methanococcus maripaludis). purified Mm-Cpn ATPase, ADP Transcreener TR-FRET. Potency, µM (top dose mostly 76.9 µM), inactives show top-dose activity, negative = inhibition, hits mostly inhibitors. 330,000 compounds, 0.031% hits. AID 504842, 2011; note: potency is the fitted concentration of half-maximal effect; % is set by controls: 0 for no effect and ±100 for the full control effect; nearly all actives have a fitted effect of over 80% in size
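25 nM Mm-CPN + cpd, 10 min 37°C; + 10 uM ATP, 30 min 37°C; buffer 30 mM Tris pH 7.4, 100 mM KCl, 5 mM MgCl2, 1 mM DTT; Transcreener ADP HTRF detection 30 min RT.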
* marks the source's active call; other numbers are inactive results; [ ] = dose if it differs, or a comment. Hits are enriched below; roughly 0.5% of the tested compounds scored in any of these assays. Unless noted, calls come from the whole dose curve; as a rule, active = well fitted curve in the direction sought with a large enough effect; inconclusive = small, poorly fitted or top-dose-only effect, or another doubt; inactive = no such curve, though single readings can be large; an effect the other way counts as inactive or inconclusive.

Results for Cc1cc(C(=O)CCC(=O)Nc2ccc(S(N)(=O)=O)cc2)c(C)s1 ?
TSHR antag: 19; B2AR arrestin: 1%; CCT chaperon mod: 0; Mm-Cpn inhibitor: -8%

Results for Cc1[nH]c(=O)[nH]c(=O)c1Cc1cccc2ccccc12 ?
TSHR antag: 17; TCR activator: 1%; B2AR arrestin: 0%; CCT chaperon mod: -37*; Mm-Cpn inhibitor: 0%

How did Cc1cc2cc(CN(CCN3CCOCC3)C(=O)Nc3ccccc3F)c(=O)[nH]c2cc1C do in these assays?
TSHR antag: 33; TCR activator: -3%; B2AR arrestin: -1%; CCT chaperon mod: 3; Mm-Cpn inhibitor: -6%

Results for COCC(C)NC(=O)C1c2ccccc2Oc2ccccc21 (configuration not stated) ?
TSHR antag: -120*; TCR activator: 4%; B2AR arrestin: 0%; CCT chaperon mod: 1; Mm-Cpn inhibitor: 0%

Results for O=C(Nc1ccc2c(c1)CCC2)c1ccc(F)cc1 ?
TSHR antag: -12; TCR activator: 4%[46.1 µM]; B2AR arrestin: 0%; CCT chaperon mod: -2; Mm-Cpn inhibitor: -3%

Results for Cc1ccc(/C=N/N2CCN(Cc3ccccc3)CC2)s1 ?
TSHR antag: 48; TCR activator: -2%; B2AR arrestin: 0%; CCT chaperon mod: -1; Mm-Cpn inhibitor: -1%

Results for CCc1nc2c(OCC=C(C)C)cccn2c1N(C)C(=O)c1ccccc1F ?
CCT chaperon mod: -3

What do the screens show for `COc1cc(/C=N/NC(=O)/C(=C/c2ccccc2)CCO)ccc1O`?
TSHR antag: 2; TCR activator: 0%[46.1 µM]; B2AR arrestin: -1%; CCT chaperon mod: 0; Mm-Cpn inhibitor: -3%

Results for Cc1nc(N2CCN(S(=O)(=O)c3ccccc3C#N)CC2)c2c(-c3ccccc3)csc2n1 ?
TSHR antag: -79*; TCR activator: 1%; B2AR arrestin: 0%; CCT chaperon mod: -4; Mm-Cpn inhibitor: inconclusive

How did COc1ccc(-c2c(-c3ccccc3OC)sc3ccccc23)cc1 do in these assays?
TSHR antag: 21; TCR activator: 12%; B2AR arrestin: -1%; CCT chaperon mod: -2; Mm-Cpn inhibitor: 14µM*

Results for CC1CCCCN1CCNC(=O)C1CCN(S(=O)(=O)c2cccc3nsnc23)CC1 (configuration not stated) ?
TSHR antag: -5; TCR activator: 0%; B2AR arrestin: 0%; CCT chaperon mod: -34*; Mm-Cpn inhibitor: 2%

How did CCOC(=O)c1c(S(=O)(=O)NCC(=O)Nc2cccc(C)c2C)c(C)n(C)c1C do in these assays?
TSHR antag: -112*; TCR activator: 6%; B2AR arrestin: 0%; CCT chaperon mod: 2; Mm-Cpn inhibitor: -13%

What do the screens show for `CCOc1ccccc1OCCCC(=O)NC1=NCCS1`?
TSHR antag: 3; TCR activator: 9%; B2AR arrestin: 0%; CCT chaperon mod: -4; Mm-Cpn inhibitor: 2%

What do the screens show for `COc1ccc(-n2nc(C(=O)NCC(=O)NCCCN3CCN(C)CC3)c3ccccc3c2=O)cc1`?
TSHR antag: -100*; TCR activator: 2%; B2AR arrestin: 0%; CCT chaperon mod: 0; Mm-Cpn inhibitor: 0%

What do the screens show for `COc1ccc(/C=C/C(=O)Nc2ccccc2C(=O)O)cc1`?
TSHR antag: 13; TCR activator: 1%; B2AR arrestin: 0%; CCT chaperon mod: -36*; Mm-Cpn inhibitor: 0%

Results for O=C(Cn1cnc2ccccc2c1=O)N1CCN(Cc2ccc3c(c2)OCO3)CC1 ?
TSHR antag: -6; TCR activator: -3%; B2AR arrestin: 0%; CCT chaperon mod: -54*; Mm-Cpn inhibitor: -23%

How did CCOc1ccc(CCNC(=O)CCCn2c(=O)c3cccn3c3cccnc32)cc1OCC do in these assays?
TSHR antag: -4; TCR activator: -7%; B2AR arrestin: 0%; CCT chaperon mod: -86*; Mm-Cpn inhibitor: 2%

Results for CC1CCN(C(=O)COC(=O)c2cc(Cl)c3c(c2)OCO3)CC1 ?
TSHR antag: 10; TCR activator: -3%; B2AR arrestin: 0%; CCT chaperon mod: 1; Mm-Cpn inhibitor: 0%

Results for CCOC(=O)C1=CCC(c2cccc(Cl)c2)N(S(=O)(=O)c2ccc(C)cc2)C1 (configuration not stated) ?
CCT chaperon mod: 0

What do the screens show for `COc1ccc(N2C(=O)CC(NNC(=O)c3cccnc3)C2=O)cc1` (configuration not stated)?
TSHR antag: 5; TCR activator: -8%; B2AR arrestin: -1%; CCT chaperon mod: -43*; Mm-Cpn inhibitor: 0%

Results for O=C(Cn1c(=S)[nH]c2ccccc21)c1ccccc1 ?
TSHR antag: 19; TCR activator: -6%[46.1 µM]; B2AR arrestin: 3%; CCT chaperon mod: -34*; Mm-Cpn inhibitor: 1%

Results for CC(/C=C/c1ccccc1)=N\Nc1nc(-c2ccccc2)cs1 ?
TSHR antag: -4; TCR activator: 0%; B2AR arrestin: 0%; CCT chaperon mod: -70*; Mm-Cpn inhibitor: 1%

How did O=C(c1ccc(-c2nnc(-c3ccccc3)o2)cc1)N1CCCCCC1 do in these assays?
TSHR antag: -6; TCR activator: 3%; B2AR arrestin: 0%; CCT chaperon mod: -4; Mm-Cpn inhibitor: 1%

Results for Cc1ccc(Nc2nc3ccccc3n3cnnc23)cc1Cl ?
TSHR antag: -10; TCR activator: -2%; B2AR arrestin: -1%; CCT chaperon mod: -50*; Mm-Cpn inhibitor: -7%

How did Cc1ccccc1S(=O)(=O)N1[C@@H](c2ccc(F)cc2)C(C(=O)O)=CC[C@H]1c1ccc(Cl)cc1 do in these assays?
TSHR antag: -4; TCR activator: 1%; B2AR arrestin: 0%; CCT chaperon mod: -4; Mm-Cpn inhibitor: 2%

What do the screens show for `O=C(Nc1nnc(C2CC2)s1)c1ccc(Cl)c(S(=O)(=O)N2CCc3ccccc3C2)c1`?
TSHR antag: -90*; TCR activator: 1%[46.1 µM]; B2AR arrestin: 1%; CCT chaperon mod: -1; Mm-Cpn inhibitor: -11%

Assay outcomes from PubChem BioAssay.
